{"source": "PubChem BioAssay AID1850", "about": "(Southern Research Specialized Biocontainment Screening …, 2009)", "note": "In all, about 310,000 compounds went through this assay and about 1,000 (0.32%) were called active. These entries were drawn from the full list. Results with a measured potency or affinity are listed apart. Unmarked numbers belong to inactive results. How the calls were made is not given here."}
{"test": "PhoP regulon inhibitors, Salmonella typhi PhoP promoter GFP reporter, confirmatory (AID 1850);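 further: 0% = induced wells with vehicle and 100% = uninduced wells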", "details": "fluorescence, 4 h, at 50 µM, stronger effect = higher value", "units": {"inhibition": "%"}}
{"smiles": "CCC(Oc1ccc(C)cc1)C(=O)Nc1ccc2c(c1)n(C)c(=O)n2C", "note": "(stereo not drawn)", "inhibition": -3.92}
{"smiles": "CCNC(=O)CC1SC(=Nc2cccc3ccccc23)N(C)C1=O", "note": "(stereo not drawn)", "inhibition": -5.94}
{"smiles": "CCN(CC(=O)NC(=O)Nc1ccccc1F)Cc1ccccc1", "inhibition": -3.48}
{"smiles": "CCN1CCN(C(=O)CCCn2c(C)c3cnn(-c4ccccc4)c(=O)c3c2C)CC1", "inhibition": -6.37}
{"smiles": "O=C(CN(CCO)c1ccccc1)Nc1ccc(Cl)c(S(=O)(=O)N2CCOCC2)c1", "inhibition": -1.19}
{"smiles": "Cc1ccc2[nH]c3c(NCc4ccccc4)ncnc3c2c1", "inhibition": -1.37}
{"smiles": "Clc1ccc2[nH]c3c(NCCN4CCOCC4)ncnc3c2c1", "inhibition": 0.11}
{"smiles": "Clc1ccc2[nH]c3c(NCC4CCCO4)ncnc3c2c1", "note": "(stereo not drawn)", "inhibition": -14}
{"smiles": "C=CCNc1ncnc2c1[nH]c1ccccc12", "inhibition": -0.69}
{"smiles": "CCCNC(=O)c1oc2ccc3c(c2c1C)C=CC(C)(C)O3", "inhibition": -5.94}
{"smiles": "Cc1nc2ccccn2c1C(=O)NNC(=S)Nc1ccc(Cl)cc1", "inhibition": 0.64}
{"smiles": "Cc1ccc(C(=O)NCCN2C3=NC[C@H](Cc4ccc(O)cc4)N3C[C@H]2Cc2ccc(O)cc2)cc1Br", "inhibition": 12.4}
{"smiles": "COc1ccc(C[C@H]2CN3C(=NC[C@H]3Cc3ccccc3)N2CCNC(=O)c2ccc(C)c(Br)c2)cc1", "inhibition": 26.2}
{"smiles": "O=C(Nc1ccnn1C1CCN(C/C=C/c2ccccc2)CC1)C1CCCC1", "inhibition": -2.03}
{"smiles": "COC(=O)C1=NN(c2ccc(C)cc2)C2(S1)SC(C(C)=O)=C(C)N2c1ccccc1", "note": "(stereo not drawn)", "inhibition": -16.3}
{"smiles": "CC(=O)c1cccc(OCC(O)CNCCc2ccc(Cl)cc2)c1", "note": "(stereo not drawn)", "inhibition": 4.73}
{"smiles": "COc1ccc(NCC(O)COc2ccc(C(C)(C)C)cc2)cc1", "note": "(stereo not drawn)", "inhibition": 10.5}
{"smiles": "COc1ccc(CCNCC(O)COc2ccc(Cl)cc2)cc1OC", "note": "(stereo not drawn)", "inhibition": 5.92}
{"smiles": "OC(CNCc1ccccc1)COc1ccccc1", "note": "(stereo not drawn)", "inhibition": 18.5}
{"smiles": "OC(CNCc1ccc(Cl)cc1)COc1ccccc1", "note": "(stereo not drawn)", "inhibition": 11.1}
{"smiles": "Cc1cc(Cl)ccc1OCC(O)CNCCc1ccc(S(N)(=O)=O)cc1", "note": "(stereo not drawn)", "inhibition": -14.1}
{"smiles": "CC(C)(C)NCC(O)COc1ccc(Br)cc1", "note": "(stereo not drawn)", "inhibition": -6.26}
{"smiles": "OC(CNCCC(c1ccccc1)c1ccccc1)COc1ccccc1", "note": "(stereo not drawn)", "inhibition": -4.1}
{"smiles": "CC1=NN(C(=O)c2c(Br)cnn2C)C(O)(C(F)(F)F)C1", "note": "(stereo not drawn)", "inhibition": 14.8}
{"smiles": "CC(C)(C)c1ccc(C(=O)NNC(=S)NC(=O)c2cccnc2)cc1", "inhibition": 7.73}
{"smiles": "CCn1c(SCC(=O)Nc2oc(C)c3c(C)n[nH]c(=O)c23)nc2sc(C)c(C)c2c1=O", "inhibition": -1.81}
{"smiles": "CCOc1ccc(NC(=O)C2CCCN(S(=O)(=O)c3ccc4[nH]c(=O)ccc4c3)C2)cc1", "note": "(stereo not drawn)", "inhibition": 4.78}
{"smiles": "COc1ccc(NC2c3ccccc3C(=O)N2c2ccccn2)cc1", "note": "(stereo not drawn)", "inhibition": 0.4}
{"smiles": "COc1ccc(C(C)=O)cc1CSc1nnc(Nc2ccc(C)cc2)s1", "inhibition": 7.09}
{"smiles": "Cc1nn2c(-c3cccnc3)ccnc2c1-c1ccccc1", "inhibition": -4.51}
{"smiles": "COc1ccc(N2C(=O)CC(C#N)=C2N)cc1", "inhibition": 17.1}
{"smiles": "COc1ccc(-n2nc(C)c3c(=O)c4c([nH]c32)CCCC4)cc1", "inhibition": 7.61}
{"smiles": "Cc1cccc(NC(=O)CN2C(=O)C(C)Oc3ccccc32)n1", "note": "(stereo not drawn)", "inhibition": -5.84}
{"smiles": "CN1C(=O)Cc2cc(S(=O)(=O)N3CCN(c4ccc(Cl)cc4)CC3)ccc21", "inhibition": 3.82}
{"smiles": "C=CCc1c(C)nc(C)nc1N/N=C/c1ccccc1O", "inhibition": -9.46}
{"smiles": "COc1ccc(OCCCC(=O)OC(C)C(=O)Nc2cccc(C(C)=O)c2)cc1", "note": "(stereo not drawn)", "inhibition": 15.1}
{"smiles": "O=C(Cn1cc([N+](=O)[O-])ccc1=O)NCc1ccc(Cl)cc1Cl", "inhibition": -7.2}
{"smiles": "COC(=O)c1ccc(CNCC(O)COc2ccc(-c3ccccc3)cc2)cc1", "note": "(stereo not drawn)", "inhibition": 10.8}
{"smiles": "CC(C)N(CCNCC(O)COc1ccc(C(C)(C)c2ccccc2)cc1)C(C)C", "note": "(stereo not drawn)", "inhibition": -17.3}
{"smiles": "COc1ccc(OC)c(-n2nnnc2SCC(=O)NCc2ccc3c(c2)OCO3)c1", "inhibition": 0.94}
{"smiles": "c1ccc2c(c1)[nH]c1cnccc12", "inhibition": 7.53}
{"smiles": "c1ccc2c(c1)[nH]c1ccncc12", "inhibition": -9.87}
{"smiles": "COc1ccc2[nH]c3c(=S)nc[nH]c3c2c1", "inhibition": 3.32}
{"smiles": "COc1ccc2[nH]c3c(Cl)ncnc3c2c1", "inhibition": 1.3}
{"smiles": "COc1cc(NC(=O)CSc2nnc(-c3ccncc3)n2C2CCCCC2)ccc1NC(=O)c1ccco1", "inhibition": -17.8}
{"smiles": "Cc1cc(C)c(S(=O)(=O)N2CCC(C(N)=O)CC2)cc1C", "inhibition": 16.3}
{"smiles": "COc1ccc(-c2sc(Nc3ccc(F)c(F)c3F)nc2CCC(=O)NN)cc1", "inhibition": 4.23}
{"smiles": "CS(=O)(=O)N1N=C(c2ccco2)CC1c1ccccc1", "note": "(stereo not drawn)", "inhibition": -3.63}
{"smiles": "NC(=O)C1CCN(C(=O)/C=C/c2cc(Br)ccc2F)CC1", "inhibition": -0.48}
{"smiles": "CCOC(=O)CNC(=S)NN(C)C", "inhibition": 10.8}
{"smiles": "CC(C)(C)OC(=O)N[C@@H](Cc1ccccc1)C(=O)N1CCC(C(=O)N[C@@H](CCC(N)=O)C(=O)O)CC1", "inhibition": -2.12}
{"smiles": "CCOc1ccc(CCNC(=O)c2cc(=O)[nH]c3ccc(S(=O)(=O)N(CC)CC)cc23)cc1OCC", "inhibition": -9.13}
{"smiles": "O=C1C=C(O)c2cccc3cccc1c23", "inhibition": -13.1}
{"smiles": "O=C1C(=O)c2cccc3cccc1c23", "inhibition": -2.11}
{"smiles": "CCOc1cc(N2CCOCC2)c(OCC)cc1NC(=O)CC12CC3CC(CC(C3)C1)C2", "inhibition": -0.45}
{"smiles": "COc1ccccc1Nc1nc(Cl)nc(NC(C)(C)C)n1", "inhibition": -9.98}
{"smiles": "Clc1ccc(-c2nc(Cc3ccccc3)no2)cc1", "inhibition": 11.6}
{"smiles": "OCCNCc1cc(Br)ccc1OCc1ccc(F)cc1", "inhibition": 10.4}
{"smiles": "OCCNCc1cc(Br)ccc1OCc1ccccc1", "inhibition": -2.3}
{"smiles": "CCSP1(=S)N=C(N2CCOCC2)C(C#N)=C2CCCN21", "note": "(stereo not drawn)", "inhibition": -5.06}
{"smiles": "Cc1cccc(NCC(=O)N/N=C\\c2cccn2C)c1", "inhibition": -0.18}
{"smiles": "O=C(NC(=S)NNC(=O)c1cc2ccccc2cc1O)c1ccco1", "inhibition": -70.1}
{"smiles": "O=C(Nc1ccc(NC(=O)c2cccs2)cc1)c1ccc(Br)o1", "inhibition": 3.54}
{"smiles": "O=C(NNC(=O)c1ccccc1O)c1ccco1", "inhibition": 14.9}
{"smiles": "O=C(NNC(=O)c1cccs1)c1ccc(Br)o1", "inhibition": -19.9}
{"smiles": "O=C(NC(=S)Nc1ccc(NC(=O)c2cccs2)cc1)c1ccco1", "inhibition": -1.46}
{"smiles": "COc1ccc(C(=O)NNC(=S)NC(=O)/C=C/c2cccs2)cc1", "inhibition": 12}
{"smiles": "O=C(NNC(=O)c1cccs1)c1ccco1", "inhibition": 0.32}
{"smiles": "O=C(NC(=S)NNC(=O)c1ccccc1O)c1cccs1", "inhibition": 7.92}
{"smiles": "Cc1ccc(-c2nnn(CC(=O)Nc3ccccc3N3CCOCC3)n2)cc1", "inhibition": -3.19}
{"smiles": "COC(=O)C(O)(c1ccc(N(C)C(=O)OC(C)C)cc1)C(F)(F)F", "note": "(stereo not drawn)", "inhibition": 0.83}
{"smiles": "CCOc1ccc(S(=O)(=O)N(C)c2ccc(OCC(=O)NC3=NCCS3)cc2)cc1", "inhibition": -20.3}
{"smiles": "O=C(Nc1cccnc1Cl)c1cc(-c2ccc(F)cc2)on1", "inhibition": 5.5}
{"smiles": "CCN(CCn1cccn1)C(=O)c1cc(COc2ccc(F)c(F)c2)on1", "inhibition": 6.34}
{"smiles": "CCOC(=O)c1nc2c(=O)n(C)c(=O)n(C)c2n(C)c1=O", "inhibition": 2.99}
{"smiles": "Cc1cccc(NC(=O)CSc2nnc(NC(=O)C3CC3)s2)c1C", "inhibition": 3.53}
{"smiles": "O=C(NC(=S)NNC(=O)c1ccco1)c1ccccc1", "inhibition": 21.3}
{"smiles": "O=C(NC(=S)NNC(=O)c1ccco1)c1ccc(F)cc1", "inhibition": 0.37}
{"smiles": "O=C(Cc1ccccc1)NNC(=O)c1cccs1", "inhibition": 6.4}
{"smiles": "O=C(Cc1ccc(Cl)cc1)NNC(=S)NC(=O)c1cccs1", "inhibition": 11.9}
{"smiles": "CC(=O)N1CCN(c2ccccc2NC(=O)Cc2ccc(Cl)cc2)CC1", "inhibition": -3.34}
{"smiles": "COC(=O)C(Cc1ccc(O)cc1)NC(=O)CCNC(=O)c1ccco1", "note": "(stereo not drawn)", "inhibition": -6.89}
{"smiles": "CCCc1cc(CN(C)C(=O)CC2C(=O)NCCN2Cc2ccccc2C)[nH]n1", "note": "(stereo not drawn)", "inhibition": -5.02}
{"smiles": "CC(NS(=O)(=O)c1ccccc1)C(=O)NCc1ccco1", "note": "(stereo not drawn)", "inhibition": 4.53}
{"smiles": "Cc1ccc(Nc2cc(C)c3ccc(O)cc3n2)cc1C", "inhibition": 9.14}
{"smiles": "COc1ccc(Nc2cc(C)c3ccccc3n2)cc1", "inhibition": -2.31}
{"smiles": "CC(=O)Nc1ccc(Nc2cc(C)c3ccccc3n2)cc1", "inhibition": -5.65}
{"smiles": "COC(=O)c1cc(Nc2cc(C)c3c(O)cccc3n2)cc(C(=O)OC)c1", "inhibition": -3.04}
{"smiles": "Cc1ccc(-c2cc(C(=O)OCC(=O)Nc3ncc(C(F)(F)F)cc3Cl)c3ccccc3n2)cc1", "inhibition": -6.32}
{"smiles": "O=C(CN1c2ccccc2S(=O)(=O)c2ccccc21)Nc1ccccc1F", "inhibition": 2.92}
{"smiles": "CC(NC(=O)Cn1ncc(Cl)c(Cl)c1=O)C12CC3CC(CC(C3)C1)C2", "note": "(stereo not drawn)", "inhibition": -18.9}
{"smiles": "O=C(CN1C2=NCCN2c2ccccc21)c1ccc(Br)s1", "inhibition": 13.2}
{"smiles": "O=C(CN1C2=NCCCN2c2ccccc21)c1cccs1", "inhibition": 9.76}
{"smiles": "O=C(CN1C2=NCCCN2c2ccccc21)c1ccc2c(c1)OCO2", "inhibition": 28.1}
{"smiles": "O=C(O)CN1C2=NCCCN2c2ccccc21", "inhibition": -7.68}
{"smiles": "CCOC(=O)Nc1cc(Br)c2c(c1)OCCO2", "inhibition": 9.05}
{"smiles": "CCCC[C@@H]1C[C@H]1[C@@H](NC(=O)c1ccco1)c1ccc(C(=O)OC)cc1", "inhibition": -1.55}
{"smiles": "COc1ccc(CNC(=O)c2ccc3c(=O)n(-c4ccccc4)c(=O)[nH]c3c2)cc1", "inhibition": 9.07}
